Test results published in PubChem BioAssay AID1347426 (Functional Genomics Laboratory (NCATS/FGL), 2020).
Out of some 31,000 sequences screened, about 1,400 (4.5%) were called active. Only a selection was taken, and actives are over-represented in it overall. Unmarked numbers belong to inactive results.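 Rule for the calls: active = median seed-adjusted z-score above 1 or below -1; inactive = the rest.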

Test: Novel Modifiers of Survival Motor Neuron (SMN) Protein: Gene Identification via Genome-wide siRNA Screen;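 note: luminescence tracks full-length SMN protein made from the SMN2 reporter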
Conditions: HEK293T SMN2-luciferase reporter, siRNA knockdown, 72 h; actives lie on both sides
From the text: Spinal muscular atrophy (SMA) is the most common neuromuscular autosomal recessive disorder and one of the leading genetic causes of infant death. SMA results from mutations inducing loss of function or deletion in the survival of motor neuron-1 gene (SMN1), leading to deficiency of the survival motor neuron (SMN) protein. Although a second nearly identical gene, SMN2, is retained in humans, its expression primarily produces an aberrantly spliced isoform that is largely unstable and quickly degraded. We performed a genome-wide RNAi screen using a cell-based reporter assay to identify genes and pathways that modulate SMN protein stability. The screen identified over 200 genes that led to the greatest increase or decrease in luciferase expression.
Using HEK293T cells stably expressing a luciferase reporter that combines the promoter and splicing based cassettes in tandem with the major portion of the native SMN2 cDNA with luciferase, we performed a genome-wide RNAi screen to identify modulators of SMN protein levels. Luciferase is expressed when full-length SMN protein is generated with luminescence signal proportional to SMN protein levels. Our luciferase-based reporter assay was used to screen Ambion Silencer Select Human Druggable Genome siRNA library (10418 genes, 3 unique siRNAs per gene) using lipid-based reverse transfection.
Briefly, 1 pmol of each siRNA was spotted to a well of a 384-well plate (Corning, Corning, NY) and 20 microL of serum-free DMEM containing […] of Lipofectamine RNAiMax (Life Technologies, Carlsbad, CA) was then added to each well. Transfected cells were maintained at 37 degrees C in 5% CO2 for 72 hours, 20 microL of ONE-Glo Reagent (Promega) was added to wells for luciferase quantification. Raw luminescence reads were normalized to Ambion(R) Silencer(R) Negative Control #2 siRNA, then log10 transformed. A robust statistical measure of median absolute deviation (MAD) to standardize siRNA activities from each screen. Common Seed Analysis was used to help prioritize clean hits as opposed to those appearing to arise from seed based off-target effects. Candidate modulators were defined as the genes having a MAD score greater than 1.0 or less than -1.0.

Sequence | median seed-adjusted z-score
UGAAGACCCAGAGAUGUAATT against PTN | -0.174
CGCCAUCUGUGUAACUUCATT against CARD9 | -0.325
UCAGUUACCUGCAUACCAATT against AEBP1 | -0.0536
CGCAAAAAGGCAGACGAAATT against DUX5 | -0.295
CAUGGGACCUGAUUCAAGATT against FCER2 | -1.75 (active)
GCUUGAGUAUAGAUAAAGATT against PAM | 0
GAUUACUUCUUGACUAUCATT against OCRL | -0.545
GGAGCACAGAAUACCGGAATT against C3orf64 | 0.0771
GAAGAACUCGAAUAUGUCATT against ASNSD1 | 0.437
GGGAUUGAGUUAAAACUAUTT against SOX7 | -0.387
AGCAGGCUUUGAUCAUUGATT against FKBP6 | -1.12 (active)
GGCAAAAUCUGGACACCAUTT against TFAP4 | -0.0515
CGAAAAACCAUAGACUACATT against WDR33 | 3.27 (active)
GGAUCAAUGUGACGGAGAATT against EMILIN2 | 0.726
CAGUCGUUGCUGUCAAAAATT against RGS9 | 0.0665
GGUGAAUAUUUAUCGUCUATT against CHD1 | -1.03 (active)
GGGCCGUGCUGAUUGAGAATT against GPX2 | -0.21
GGAUGAUUCGGAAGGUGAATT against ZNF467 | 0
CAUUCAAAUUUACCCUGUATT against POLR2H | -2.74 (active)
CCGUAUGAAUGUAAGUAUUTT against ZNF441 | 0.578
GAGUCCCAUUUACAGCUAUTT against PFTK2 | -1.16 (active)
CGCAAGGACAGAAAACCAATT against ASMT | -0.322

Sequence | median seed-adjusted z-score
ACUUUGCUCCUACUAUUCATT against NEGR1 | 0.194
UCUCUACAACAAAAUUUAATT against POLR2L | -1.19 (active)
GGGAUAAGCUGAUAAAGGATT against NDUFS5 | -1.35 (active)
CAUGGACGAGAUCAAGGAATT against AGXT | 0.017
GGUACUCCAGAGUAUAACATT against CMYA5 | -0.858
GCAUACAUAUGGUAUAGCATT against DDX20 | -0.0137
GUAUUGCCUUUGUCAAGAATT against SNX19 | 0.67
GAAUGCUGUUUAUCUUAAUTT against PNPLA1 | 0.00692
CCUCAGGGAAGUACCCAAATT against RNASE8 | 0.00771
GCCCUUGCCUUAUUGCUGATT against MED20 | -1.66 (active)
AACUGGACCUUAAAAAGAATT against POU4F3 | 0
GGAUAUAAUGAGAUAUGUUTT against ETF1 | -1.12 (active)
GUAUCAGCAUUGAUAGAUATT against GPR21 | 0.246
GCAAGUGACUGCUAUCAAUTT against GRIA2 | -1.02 (active)
GAAUAUGAAACAUUCGAUATT against GLRX3 | 0.0784
CCAUCGAGUUCAUCGAUAATT against DUSP8 | -0.0326
CUCCCUCGGUUAUAAAGAUTT against SLC4A5 | 1.3 (active)
AAAGAAUGCGUGCUUUUAATT against RABGGTA | -0.0601
GCCUGGAUGCUAAUCAAGATT against S100A12 | 0.346
GGACUACGGAGUUCGAGAATT against MGC29506 | 0
CCAGACAGGAGGAACCAUATT against HDAC11 | 0.259
GGACGACUGCAGCAAGUUUTT against ATP2A3 | -0.28

Sequence | median seed-adjusted z-score
CCAGCUCUUCUCUACCACATT against PAQR7 | -0.0406
GGAAAGUUCUUUAGACUUATT against ZNF529 | -0.243
CGCUUCAAGAGGUUCGGAATT against MLPH | -1.2 (active)
ACUGAAAGCUGAUUAAUUATT against KLK2 | 0.0716
CAGUAUACGUGGUGCACGATT against PFKL | 0
GGGUCAUCAGUAGCAUUGATT against YWHAG | 1.98 (active)
CCAUUGAAGCUUGAGAGAATT against ZNF286A | 0.0368
CCACCUGUACAGCACGGUATT against TGFB1I1 | 0.887
GCAGUACUCUGCUACCUGATT against IL22RA1 | -1.14 (active)
GACUCUCUGAGGUAGAAAATT against EPN3 | 0.184
AGUUUCAUUUCAAUAAGUATT against HOXD1 | 0.144
CAACUGUUCCUGUAUUGAATT against SLCO4C1 | -0.116
CUCUAACCGUGGUUCCAGATT against SUPT16H | 1.2 (active)
GAGUCGAACUUUACUGUCUTT against MLL2 | -2.11 (active)
GGAUCAUUCUCAACGGGAUTT against KCNV2 | -1.13 (active)
GAAGAGUUACUACAGUAAATT against MYT1 | -0.292
CCUUCAUAGUCAACAGCAATT against MGC16703 | 0.55
GCUCGUUGGGACCAACUAATT against DYNC2H1 | -0.613
GCCUGCAAGUGAAGCGGAATT against PRMT1 | -0.596
GCCUACUGGUCAUUGAUCATT against GNMT | 0.0261
UCGUGUUCCUAGUCAUCUATT against TCIRG1 | 0.123
CAUCCAGCAUACAAAAGAATT against FCRL3 | -0.642

Sequence | median seed-adjusted z-score
CCUGAUGUCUUAUCUCAGATT against ZNF398 | 0.119
CCUCGACCUGGUCACUUUATT against TRMU | 0.0312
GGUCUUUAUUCGGAAGCGATT against ZNF525 | 0.134
CCACCGACGACAAUCUGUATT against ATP4A | 0
GCAGAACUGACAGUCGAUATT against DMTF1 | 0.396
GGUGGAUGGUAAUAAGGAATT against CTPS2 | 1.08 (active)
GCGGCAAGGGUUUCAAGCATT against FIZ1 | 0.154
CGUCAGCGGUUUAGCUGGATT against SLC25A10 | -0.571
CAACGGCAACGGAGAGGAUTT against SLC24A6 | -0.792
AGAAGGUGACUCAAAGAAUTT against WFDC1 | 0.152
CCAUCUCGACUGACAAGAATT against TNNI3K | -0.178
CUAUAGUGGUUCAUCACAATT against GCNT1 | 0.463
CGACAAGCCCAAUGUUUAUTT against SSU72 | -1.64 (active)
GCAGUAUAUUACAAACAAATT against NAT2 | -0.0495
GGUUCAUGACAGACAAGAATT against SHMT1 | 0.179
GGACCAGAGAGACUUCAUUTT against ASTL | 0.722
GAGUCUGUUUUACGACAAATT against TMPRSS11D | -0.0643
GGAUGUAAGCCUGACCAUATT against ZNF784 | 0.291
AAAGUGGAUUGCACACAGATT against TGFB1I1 | 0.887
AGAUGUACAUCCUCGUGCATT against ELFN2 | -0.0888
CUCCCAUGAUGGCAUCUUATT against HSPB2 | 0.247
CUACCUCUCUUGUUUGGAATT against TRIP13 | 1 (active)

Sequence | median seed-adjusted z-score
GGAAAAAUAUCCAGCAAAATT against UBE2E2 | -1.77 (active)
GGAGCUCAUUUGACAUGUATT against KIR2DL5B | 1.72 (active)
GCAUCAACAAUAUCCGGGATT against FARSA | -0.158
GGCAGGAAGUCAAACCUAUTT against KLK2 | 0.0716
CUGAUAAAGUGGGUCAACATT against TNFRSF10B | 0.064
CUGCCUACGUGAACUGGAUTT against TPSG1 | 0
GGAGGCAUUUGAAGUUCCATT against FARP1 | -0.487
GCGCAUUACUUUCUAGAAATT against PEX5L | 0.0982
AGGUGAUGUCGGUCGGAGATT against RAB24 | 0.123
GGACCGUCUACUCAUCCAATT against IL8RB | -0.387
GCUGCUACUUUGAAGUCCATT against FGG | -0.043
CUACCUCUAUAUCACCAAATT against KDELR1 | -0.0168
GAGUCAACAAUGGACAUUUTT against KLHL1 | 0.067
GGAUCUGCACAGUCUUCUATT against PSKH2 | 0.0439
GCAUUGCAGAGAACCGACATT against METTL7A | 0.278
CCUUCGACCUCAAGAGACATT against OVOL1 | -0.0414
CACAAGCAAGUUCAAAUAATT against FCRL4 | -0.39
GUUGAGGUCUGGUAACAGATT against TMED1 | 0
GCAAUUUCUUGUUUCGUUATT against SLC9A6 | -0.0831
GAGUCAGGAUCGCAAGUCATT against SAFB2 | 0.0394
UCCUAUCAGAAGUUGCAUATT against RKHD4 | 0.0683
